From PubChem BioAssay
ELG1 genotox = induces genotoxicity in HEK293T cells with luciferase-tagged ELG1; HEK293T ELG1-luciferase reporter, luminescence, 16 h; Potency, µM (titrated, usually from 46 µM), for the others: at the top dose activity change, positive = activation, most hits filed as activators; actives 1.3% (n = 330,000); AID 504466; further: % of control where 0% means no effect; nearly all actives have a fitted effect of over 60% in size
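Quantitative HTS format in 1536-well plates. HEK293T ELG1-luciferase reporter cells receive test compound and are incubated 16 hr at 37 °C, 5% CO2; ONE-Glo added, 30 min room temperature, then luminescence read.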
FLuc counter = firefly luciferase modulation, counter-screen for miR-21 project. P08659. purified FLuc, Km substrates, luminescence inhibition. Potency, µM (titrated, usually from 57.5 µM), inactives show at the top dose activity change, negative = inhibition, usual class: inhibitors. actives 6.9% (n = 360,000). AID 588342;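 further: plate controls were vehicle for no effect and reference inhibitor for full effect; nearly all actives have a fitted effect of over 55% in size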
Target sequence (P08659 whole entry, looked up): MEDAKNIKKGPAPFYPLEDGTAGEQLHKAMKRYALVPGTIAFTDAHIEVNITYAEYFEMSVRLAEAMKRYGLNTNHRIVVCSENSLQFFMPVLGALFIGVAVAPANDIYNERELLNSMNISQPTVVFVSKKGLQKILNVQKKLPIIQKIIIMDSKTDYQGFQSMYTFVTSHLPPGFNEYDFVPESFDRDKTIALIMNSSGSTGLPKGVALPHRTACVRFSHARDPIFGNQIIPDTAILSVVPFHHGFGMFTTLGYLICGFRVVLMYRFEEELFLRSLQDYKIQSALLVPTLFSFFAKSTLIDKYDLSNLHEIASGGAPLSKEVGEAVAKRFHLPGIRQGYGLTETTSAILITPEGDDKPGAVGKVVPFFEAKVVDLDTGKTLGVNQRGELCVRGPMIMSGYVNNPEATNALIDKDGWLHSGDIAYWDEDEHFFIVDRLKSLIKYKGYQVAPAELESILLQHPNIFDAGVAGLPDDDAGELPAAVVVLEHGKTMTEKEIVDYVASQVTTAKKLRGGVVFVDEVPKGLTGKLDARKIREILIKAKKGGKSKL
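Purified P. pyralis luciferase (10nM final) with 10uM D-luciferin and 10uM ATP (Km levels) in 50mM Tris acetate pH 7.5, 10mM Mg acetate, 0.01% Tween-20, 0.05% BSA; qHTS 6-point titration, ~60 µM downward; luminescence read.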
KinaseGlo FLuc = blocks Kinase-Glo luciferase, a counter-screen artifact. Potency, µM (titrated, usually from 38.3 µM), inactives show at the highest dose activity change, negative = inhibition, hits mostly inhibitors. Kinase-Glo luciferase, ATP luminescence, 8 min. actives 0.28% (n = 200,000); further: on the % scale 0 is the no-effect control and ±100 the full control effect; nearly all actives have a fitted effect of over 60% in size
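Light output from Kinase-Glo luciferase with luciferin and 10 uM ATP in 50 mM imidazole pH 7.2, KCl, MgCl2, Tween 20, BSA; compound pin-delivered, 8-min ambient incubation, then luminescence read.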
NPC1 prom act = activates the NPC1 promoter. Huh7 NPC1 promoter luciferase reporter, 24 h. Potency, µM (doses to about 9.22 µM), for inactives: top-dose activation, usual class: activators. actives 2.4% (n = 320,000); further: % of control where 0% means no effect; nearly all actives have a fitted effect of over 60% in size
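NPC1 promoter–luciferase Huh7 cells; 24 h compound; luminescence.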
SMN2 splice up = SMN2 splice variant enhancement | HEK293 SMN2-luciferase splicing reporter, luminescence, 30-36 h | actives 2.8% (n = 210,000) | AID 1458 | Potency, µM (titrated, usually from 46.1 µM), without a hit: at the highest dose activity change, positive = activation, usual class: activators; further: % of control where 0% means no effect; nearly all actives have a fitted effect of over 55% in size
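HEK293 cells carry an SMN2 minigene-luciferase reporter in which exon 7 inclusion puts luciferase in frame. Cells were seeded at 2000 cells/well, attached for 10-12 hours, then exposed to compounds for 30-36 hours at 37C before ONE-Glo luminescence.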
Rab9 prom act = activators of Rab9 promoter. Huh7 Rab9 promoter-luciferase reporter, luminescence, 24 h. actives 2.8% (n = 320,000). Potency, µM (doses to about 9.22 µM), for inactives: at the top dose activation, negative = inhibition, actives largely listed as activators. AID 485297; further: % of control where 0% means no effect; nearly all actives have a fitted effect of over 60% in size
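Using Huh7 cells stably transfected with Rab9 promoter–luciferase, compounds were incubated 24 h at 37 °C, 5% CO2; luciferase luminescence was read 10 min after reagent addition.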
Active calls of the source: *; u = inconclusive; x = no result given; [ ] = remark or other dose. Most compounds without a hit are left out; they make up all but 7.4% or so of the library. The call rests on the fitted dose curve; in most records, active means well fitted curve in the direction sought with a large enough effect; inconclusive means small, poorly fitted or top-dose-only effect, or another doubt; inactive means no such curve, though single readings can be large; an effect the other way counts as inactive or inconclusive. Potency means the concentration at half of the fitted maximal effect.

SMILES | ELG1 genotox | FLuc counter | KinaseGlo FLuc | NPC1 prom act | SMN2 splice up | Rab9 prom act
O=C(/C=C/c1ccccc1)Nc1cccnc1Cl | 18µM* | 12µM* | x | 2.2µM* | x | 2.2µM*
CC(C)CN1CC[C@@]2(CCCN(C(=O)c3cc(C(F)(F)F)cc(C(F)(F)F)c3)C2)C1 | x | x | -2% | x | -11% | x
Cc1cccc(NC(=O)c2ccc(CNS(=O)(=O)c3ccc4c(c3)C(C)(C)C(=O)N4C)cc2)c1 | x | -11% | x | x | x | x
COc1ccc2c(c1)CCC1C2=NN(/C(C)=C\C(C)=O)C1c1ccc(F)cc1 (stereo not given) | u | 13µM* | -15% | u | 15% | u
CCc1c(C)sc(NC(=O)c2cccs2)c1C#N | u | 7.6µM* | -3% | u | 11µM* | u
CCOc1ccc(NC(=O)c2ccc3nccnc3c2)cc1 | u | 17µM* | -1% | 21% | -26% | u
O=[N+]([O-])c1cccc(S(=O)(=O)Nc2cccc(-c3ccc(N4CCCC4)nn3)c2)c1 | u | 9.5µM* | x | -2% | x | 12%
COc1ccccc1/C=N/OC(=O)c1ccc(F)cc1 | 3% | 3.4µM* | x | 3% | x | 1%
O=C(Nc1cccc([N+](=O)[O-])c1)c1ccc2nsnc2c1 | -1% | -27% | x | -1% | x | -1%
O=C(OCCN1CCOCC1)c1ccc2c(c1)OCCO2 | x | 24µM* | -3% | x | u | x
Nc1c(Cl)ncnc1N/N=C/c1ccc2ccccc2n1 | u | 4.8µM* | -4% | u | -41% | u
O=[N+]([O-])c1ccc(O)c(C2=NNC(c3ccccc3F)C2)c1 (stereo not given) | 5% | 3.4µM* | x | 1µM* | x | 0.32µM*
Cc1cc(C)cc(OCC(=O)NC2=NCCS2)c1 | 0% | 1% | 5% | 1% | u | 13%
c1ccc(-n2ncc3c(NCCCN4CCOCC4)ncnc32)cc1 | u | 24µM* | -2% | 3.2µM* | u | 4µM*
O=C(c1cc(-c2ccc(F)cc2)nc2ccccc12)N1CCC1 | -4% | x | x | x | x | x
COC(=O)c1sc(-c2ccc(C(C)(C)C)cc2)cc1NC(=O)COCC(=O)O | 7% | 3.8µM* | x | 19% | x | 17%
COc1ccc(CNC(=O)c2ccc3c(c2)N(Cc2ccccc2C)C(=O)c2ccccc2S3=O)cc1 (stereo not given) | x | 1% | x | x | x | x
Cc1c(Cl)cccc1N1C(N)=C(C#N)C(c2cc(CN3CCOCC3)cs2)C2=C1CCCC2=O (stereo not given) | x | 7% | x | x | -17% | x
O=C(c1cccn2c(=O)c3cc(Br)ccc3nc12)N1CCN(c2ccccn2)CC1 | 2% | -2% | -3% | 1% | 6% | 7%
CCc1nn(CCCC(=O)N2CCN(c3cc(Cl)ccc3C)CC2)c(=O)c2cc3occc3n12 | x | -19% | x | x | -11% | x
Cc1cccc(C(=O)Nc2cccc(OCC(=O)O)c2)c1 | 1% | 15µM* | u | -4% | x | -8%
O=C(COc1ccc(Cl)cc1Cl)NC(=O)N1CCCCC1 | 2.9µM* | 3.4µM* | -8% | 25% | 2.2µM* | u
OC(c1ccccc1)c1nc2ccccc2n1Cc1c(F)cccc1Cl (stereo not given) | x | -2% | x | x | 9% | x
c1ccc(-c2nnc(-c3ccccn3)s2)nc1 | u | 1.3µM* | x | 0.1µM* | x | 0.089µM*
Cc1ccc(NC(=O)c2cccn2-c2nnc(N3CCCCC3)s2)cc1Cl | x | 40% | x | x | x | x
SMILES | ELG1 genotox | FLuc counter | KinaseGlo FLuc | NPC1 prom act | SMN2 splice up | Rab9 prom act
Cc1cc(C)n(CC(O)Cn2ccc3ccccc32)n1 (stereo not given) | -1% | 2% | 18% | 2% | 0% | 0%
O=C1C(c2cc(=O)c3ccccc3[nH]2)=C(O)c2ccccc21 | 8.2µM* | 0.76µM* | -19% | 1.6µM* | 1µM* | 2.2µM*
CC(=O)Nc1nc2c(s1)CCc1ccccc1-2 | 0%[9.26 µM] | u | x | 14% | x | 3%
Cc1ccsc1/C=C1/C(=O)NN(c2ccccc2)C1=O | -7% | 9.5µM* | u | u | -4% | -4%
COCc1cc(C)nc(SCC(=O)Nc2nc(C)cs2)c1C#N | u | 12µM* | x | 0.63µM* | x | 0.71µM*
Cc1ccc(COC(=O)c2ccc(-c3nnn(Cc4ccc(C)cc4)n3)cc2)cc1 | x | -1% | x | x | -6% | x
COc1cc(-c2nnc(-c3cccs3)o2)cc(OC)c1OC | 6% | -1% | 2% | 5% | u | 6%
C=CCN(C(=O)C1=NN(C2CCS(=O)(=O)C2)C(=O)CC1)c1nc(-c2ccc([N+](=O)[O-])cc2)cs1 (stereo not given) | 12% | -18% | -2% | 4µM* | 11µM* | 2.8µM*
O=C(NCC(O)CO)c1ccc2[nH]c3ccccc3c2c1 (stereo not given) | 0% | u | 3% | -4% | 8% | 0%
CC(C)c1ccc(C(=O)Nc2cccnc2)cc1 | 5.2µM* | 3.4µM* | x | 1.6µM* | x | u
COc1cc(OC)cc(C(=O)/C=C2\Sc3ccccc3N2C)c1 | u | 7.6µM* | x | u | x | u
CCOc1ccccc1NC(=O)c1c(C)cc(C)nc1SCC(=O)c1cccc(OC)c1 | x | -9% | x | x | x | x
COC(=O)c1ccc(COc2ccc(C)c(C)c2)o1 | u | u | x | 1.4µM* | x | 1.6µM*
CCOC(=O)c1sc2cccc(F)c2c1S(=O)(=O)NCc1ccccc1Cl | x | 5% | x | x | x | x
Cc1cc2c(s1)c1c(C)nn(Cc3ccc(F)cc3)c(=O)c1n2C | x | 1% | x | -1% | x | -5%
Cc1ccc(NC(=O)C(NS(=O)(=O)c2ccc3c(c2)CCC(=O)N3)c2ccccc2)cc1C (stereo not given) | x | u | x | x | 8% | x
Cc1cc(N2CCN(C)CC2)nc2ccc(NC(=O)Nc3ccccc3)cc12 | x | 4.8µM* | x | x | x | x
CCOC(=O)c1cc(/C(C)=N/OC(=O)c2ccc(C(C)(C)C)cc2)on1 | 1% | 2% | x | 0% | x | 0%
Cn1c(CNc2ccccc2O)nc2ccccc21 | 8% | u | 9% | 11% | 15% | -5%
COc1ccc(-c2cc(-c3ccc(C)cc3)nc3c2COc2ccccc2-3)cc1 | x | u | x | x | 10% | x
O=C(CCNc1ccccc1)c1cccc([N+](=O)[O-])c1 | 5% | -1% | x | 1% | x | 4%
Cn1ccsc1=NC(=O)c1ccc(CS(C)(=O)=O)cc1 | 16% | u | x | 17% | x | 20%
Cc1ccc(-c2csc(NC(=O)c3cccc(S(=O)(=O)N4CCN(C)CC4)c3)n2)cc1 | -5% | -19% | -8% | -5% | -70% | 1%
Cc1ccc(NC(=O)COc2ccc3c(c2)CCC3)nc1 | 9.2µM* | 9.5µM* | x | u | x | u
